Bioassay records as filed in PubChem BioAssay.
Shn3 inh set2 = reduction of Shn3 3'UTR firefly luciferase signal, primary screen, Schnurri-3 inhibitor project, cell-based, Clone20 osteoblasts, set 2; inhibition, % at 12.5 µM; Clone20 osteoblast Shn3 3'UTR firefly luciferase, 24 h; actives 0.52% (n = 360,000);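 active means mean inhibition of at least 75% with every replicate also reaching 75%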
Peg3 prom inh-1 = Peg3 promoter-driven luciferase inhibitors, primary screen, cell-based, HeLa, luciferase luminescence | HeLa PEG-Prom luciferase reporter, overnight | inhibition, % at 20 µM | actives 1.7% (n = 360,000) | AID 588405, 2011;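 active means inhibition of at least 50% at 20 µM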
HIF-2a inh = HIF-2a reporter inhibitors, primary screen, luminescence, 786-0 RCC cells; inhibition, % at 18.8 µM; 786-0 RCC cells HIF-2a reporter, luciferase luminescence, overnight; actives 0.72% (n = 360,000);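 active means inhibition of the luminescence signal of 40% or more relative to plate controls, in a single-dose primary screen at 18.75 µM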
CF NFkB block = inhibitors of PAF-induced NF-kB signaling, primary screen, cell-based, GFP fluorescence, uHTS; actives 0.86% (n = 360,000); KKLEB NF-kB-GFP reporter, GFP fluorescence overnight; inhibition, % at 5 µM;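 active means at least 50% inhibition at 5 µM, scaled per plate between neutral and stimulator controls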;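 further: PAF is a Pseudomonas aeruginosa culture filtrate used as stimulus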
KKLEB tox = cytotoxicity in KKLEB CF airway cells, primary screen, cytotoxicity control for CF NF-kB inhibitor project, cell-based, uHTS, fluorescence assay plates; activity change (cytotoxicity), % at 5 µM; actives 0.36% (n = 360,000); KKLEB CF airway cells viability, ATPlite luminescence, overnight; active compounds read low; cells stimulated with P. aeruginosa culture filtrate;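 active means corrected activity change at or below -50% at 5 µM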
MITF TRPM1 inh = inhibitors of MITF-dependent TRPM1 promoter reporter, primary screen, cell-based, SK-MEL-5, single point, luciferase; SK-MEL-5 TRPM1 promoter luciferase, 24 h; inhibition, % at 12.5 µM; actives 0.83% (n = 330,000); AID 488899, 2010;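 active means mean inhibition across replicates of 60% or more, whatever share of single replicates reaches that level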
Peg3 prom inh-2 = Peg3 promoter reporter inhibitors, retest, confirmation, cell-based, HeLa, luciferase reporter, single concentration | HeLa PEG-Prom luciferase reporter, luminescence, overnight | shares compounds with Peg3 prom inh-1 | actives 84% (n = 1,300) | inhibition, % at 20 µM;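 active means at 20 µM dose, 40% or more inhibition averaged across four replicates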
CF NFkB inh conf = inhibitors of PAF-induced NF-kB signaling, retest, confirmation, cell-based, GFP fluorescence, single concentration. shares compounds with CF NFkB block. KKLEB CF airway cells, overnight. inhibition, % at 5 µM. actives 64% (n = 1,300). AID 602472, 2012; in the data active means inhibition above about 40%;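 further: stimulus PAF is a Pseudomonas aeruginosa filtrate and not platelet activating factor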
Numbers stand for hits; . = inactive; ? = inconclusive; / = no result given. Hits are enriched below; roughly 2.8% of the tested compounds scored in any of these assays.

SMILES | Shn3 inh set2 | Peg3 prom inh-1 | HIF-2a inh | CF NFkB block | KKLEB tox | MITF TRPM1 inh | Peg3 prom inh-2 | others
COc1cc(Nc2c3ccccc3nc3ccccc23)cc(OC)c1OC | . | 107 | 46 | . | . | ? | 99
CCN(Cc1ccncc1)C(=O)c1cc(COc2ccc(OC)cc2Cl)on1 | . | . | . | . | . | . | /
CCc1ccc(O)c(CNCCNCc2cc(CC)ccc2O)c1 | 86 | 91 | . | . | . | . | 92
Cc1ccc(NS(=O)(=O)c2ccc3c(c2)C(=O)c2ccccc2C3=O)c(C)c1 | . | . | . | . | . | . | /
CC(=O)c1ccc(-c2cnc3c(NC=O)cc(-c4ccccc4Oc4ccccc4)cn23)cc1 | . | 55 | . | 58 | . | / | 63 | CF NFkB inh conf=45
CC(C)[C@H]1COCCS(=O)(=O)N1Cc1ccccc1-c1ccccc1 | . | . | . | . | . | . | /
CCOC(=O)c1c(CSC(=N)N)n(C)c2cc(Br)c(OC(C)=O)cc12 | . | . | . | . | . | . | /
COc1ccc(-c2ccc(CN3C(CC(C)C)C(=O)N(Cc4cn(Cc5ccco5)nn4)CCS3(=O)=O)cc2)cc1OC (stereo not drawn) | . | . | . | . | . | / | /
CCN(CC)C(=O)[C@H]1C[C@H](CC(=O)NCc2ccco2)C(=O)N2CCc3c([nH]c4cc(-c5ccco5)ccc34)[C@]12C | . | . | . | . | . | . | /
Cc1ccc(-c2nc(C(Cl)Cl)c3ccccc3n2)cc1 | . | 111.1 | . | . | . | . | 99.3
Cc1ccc(N2CC(C(=O)Nc3nccs3)CC2=O)cc1Cl (stereo not drawn) | . | 89.7 | . | . | . | . | 94.2
O=C(N/N=C/c1sc(N2CCOCC2)nc1-c1ccccc1)c1cccc(S(=O)(=O)N2CCOCC2)c1 | . | 68 | . | . | . | 65 | 68
COc1ccccc1NC(=O)Nc1nc(CC(=O)NCc2c(F)cccc2F)cs1 | . | . | . | . | . | . | /
NC(=O)c1nsc(C(=O)N(c2ccccc2F)C(C(=O)NCc2ccc(F)cc2)c2ccc(O)cc2)c1N (stereo not drawn) | . | 58 | . | 94 | . | . | 60 | CF NFkB inh conf=108
CC1(C)CC(NC(=O)c2cccc(S(=O)(=O)N(Cc3ccccc3)c3ccccc3)c2)CC(C)(C)N1 | . | 84 | . | . | . | . | 92
COc1ccc(CCNC(=O)c2cc3c(=O)n4ccccc4nc3n(C3CCCCC3)c2=N)cc1 | . | 87.7 | . | . | . | . | 53.9
COc1cc(/C=C2\C(=O)ON=C2c2ccccc2)cc(Cl)c1O | . | . | . | . | . | . | /
Cc1nnc(NC(=O)c2ccc(S(=O)(=O)N3CCc4ccccc4C3)cc2)o1 | . | . | . | . | . | . | /
COc1ccc(Nc2nccc(-c3cccc(N)c3)n2)cc1 | . | 73 | . | 71 | . | . | . | CF NFkB inh conf=94
CCc1nc(N=Nc2c(O)[nH]c3ccccc23)c2c3c(sc2n1)CCC3 | . | 85 | . | . | . | . | .
CN(C)S(=O)(=O)c1ccc(Cl)c(NC(=O)CSc2nc3c(cc2C#N)C(=O)CC(C)(C)C3)c1 | . | . | . | . | . | . | /
COc1ccc(NS(=O)(=O)c2cccs2)cc1S(=O)(=O)N1CCOCC1 | . | . | . | . | . | . | /
COCCCN(C(=O)Cc1ccc(S(=O)(=O)N2CCOCC2)s1)c1c(N)n(Cc2ccccc2)c(=O)[nH]c1=O | . | . | . | . | . | . | /
CC(=O)c1ccc(Nc2cc(C)nc3ccc(C)cc23)cc1 | . | 81.6 | . | . | . | . | 87.3
CC1CCCCN1C(=O)c1cccc(NC2=C(Cl)C(=O)N(Cc3ccccc3)C2=O)c1 (stereo not drawn) | . | 52 | . | 57 | . | . | 54 | CF NFkB inh conf=.
SMILES | Shn3 inh set2 | Peg3 prom inh-1 | HIF-2a inh | CF NFkB block | KKLEB tox | MITF TRPM1 inh | Peg3 prom inh-2 | others
O=C(CCn1cnc(-c2ccccc2)c1-c1ccccc1)N/N=C/c1ccc(O)cc1 | . | . | . | . | . | . | /
O=C(Nc1nc2cc3c(cc2s1)OCO3)C1=COCCO1 | . | 62 | 55 | . | . | 83 | 64
COc1ccc(CNC(=O)c2ccc(-n3ccnc3)c3ccoc23)cc1OC | . | . | . | . | . | / | /
CCOc1cc(CNc2ccc3c(c2)OCCO3)cc(Br)c1OCC(N)=O | . | . | . | . | . | . | /
Cc1cc(-c2nnc(SCC(=O)Nc3cccc(F)c3)n2N)n[nH]1 | . | . | . | . | . | . | /
COCCN1C(=O)C(=O)/C(=C(/O)c2ccc(S(=O)(=O)N3CCOCC3)cc2)C1c1cccc([N+](=O)[O-])c1 (stereo not drawn) | . | . | . | . | . | . | /
O=C(Nc1ccccc1)c1nc[nH]c1C(=O)NCCCCNC(=O)c1[nH]cnc1C(=O)Nc1ccccc1 | . | 60 | . | 54 | . | . | 56 | CF NFkB inh conf=59
O=C(Nc1ccccc1Cl)c1ccc2c(=O)n3c(nc2c1)CCC3 | . | . | . | . | . | . | /
COc1ccc(OC)c(C(=O)N2CCCC(Nc3ccc(F)cc3)C2)c1 (stereo not drawn) | . | . | . | . | . | . | /
Cc1cccc(CN2C(=O)/C(=C\c3ccc(C(=O)NCCN4CCOCC4)cc3)Sc3ccccc32)c1 | . | 92 | . | 82 | . | . | 92 | CF NFkB inh conf=.
CC(C)CC1C(=O)N(Cc2cn(CCC3OCCO3)nn2)CCS(=O)(=O)N1Cc1ccc(-c2ccc(F)cc2)cc1 (stereo not drawn) | . | 50.2 | . | . | . | / | 55.3
C=CCNc1nc(C(=O)OC(C)C(=O)c2ccc(C)cc2)cs1 (stereo not drawn) | . | . | . | . | . | . | /
CN(C)S(=O)(=O)c1cccc(NC(=O)CSc2nc3c(cc2C#N)C(=O)CC(C)(C)C3)c1 | . | 60 | . | 58 | . | 68 | 60 | CF NFkB inh conf=.
COC(=O)CCN1CCc2cc(N=Nc3ccc([N+](=O)[O-])cc3)ccc21 | . | . | . | . | . | . | /
CC(C)C[C@H](N)c1nnc(SCC(=O)Nc2ccc(Br)cc2)o1 | . | . | . | . | . | . | /
CN(C)CCc1cc2c(c3c1ccc1ccccc13)OCO2 | . | 93.2 | . | . | . | . | 92.9
